The results in this text go back to ChEMBL document CHEMBL4513216, “Probing the Open Global Health Chemical Diversity Library for Multistage-Active Starting Points for Next-Generation Antimalarials” (ACS Infect Dis, 2020).

Out of some 68,000 compounds screened, about 2,700 (4%) showed an effect of 50% or more. The entries come from a sample that favours strong results as a whole.

The subject of this test is Plasmodium berghei. Nature of the test: Screen against P. berghei liver stage (PbLuc), transformed with Luciferase, at 2uM. The test is classed as functional, HepG2. The following applies: tested at 2 uM.
As for `CCn1c(CN(C)C)nnc1C1CCN(Cc2ccc(Cl)cc2F)CC1`, the INHIBITION came out at -12.75%. As to `Cc1n[nH]cc1CNC1CCN(c2ccccc2)CC1`, the INHIBITION is 7.83%. Consider `OCCN(Cc1nc(-c2ccc3c(c2)OCO3)no1)CC1CC1`, for which the INHIBITION was 83.98%. With `CC(=O)N1CC2(CCCCN2Cc2ccc(Cl)cc2)Cc2ccccc21` (configuration not stated), the INHIBITION was -31.86%.

With `O=C(N1CCCC1)N1CCC2(CC1)C(=O)N(CC1CC1)c1ccccc12`, the INHIBITION is on record as 31.5%. Consider `Cc1c(C(=O)N2CCC2(C)C)nnn1-c1cccc2cccnc12`, for which the INHIBITION is 9.78%.

Consider `CCNc1ncc(C(=O)NCc2csc(-c3ncccn3)n2)cn1`, for which the INHIBITION was determined as -27.47%. In the case of `CCC(O)CNc1ccc(-c2nc(CC(C)C)no2)cn1` (configuration not stated), the INHIBITION stood at 69.71%. Regarding `CN(C)CC(=O)N1CCN(c2cc(N3CCCC3CO)ncn2)CC1` (configuration not stated), the INHIBITION is reported as -23.06%. The figure for `CNc1cc(C2CCCN2C(=O)c2ccc(=O)[nH]n2)ccn1` (configuration not stated) is 51.88%; for `N[C@@H]1CC[C@H](C(=O)NCCn2cc(Cl)cn2)C1` it is 61.95%; for `CCN1C(=O)CCCC12CCCN(C(=O)c1occc1C)C2` (configuration not stated) it is 46.87%.

For the compound `CC(C)S(=O)(=O)N1CCCC(c2nccn2Cc2cccnc2)C1` (configuration not stated), the INHIBITION is given as -7.66%. For the compound `C=C(C)Cn1nc(C)c(CN2CCN(C3CCCCC3)C(=O)C2)c1C`, the INHIBITION worked out at -17.01%. Turning to `CCOCCC(=O)Nc1ccnn1-c1ccc(Cl)cc1`, the INHIBITION is on record as -24.07%. As for `COc1ccc(C(=O)N2CCOCC2c2ccc(C)o2)cc1` (configuration not stated), the figure is 39.93%; as for `c1cc(CN2CCC3(CCOCC3COCC3CC3)CC2)co1` (configuration not stated), 39.18%. Take `O=c1cc(CN(CCO)C2CC2)nc2ccc(Cl)cn12`: the INHIBITION amounted to -28.15%.

In the case of `Cn1ccnc1C(=O)N1CCOC(Cc2ccccc2Cl)C1` (configuration not stated), the INHIBITION is listed as 61.99%. Consider `CCn1c(C2CCN(C(=O)c3cc(Cl)no3)CC2)nn(C)c1=O`, for which the INHIBITION was 13.76%. The figure for `OC1(CN(Cc2cccnc2)C2CCCCC2)CNCCOC1` (configuration not stated) is 74.3%; for `Cc1ncc2c(c1CNC(=O)C1(C)CC1)CCNC2` it is 51.9%. `CCOC(=O)CNC(=O)NCc1cc(C)n(-c2ccccc2OC)c1C`: the INHIBITION was 7.91%. As for `CS(=O)(=O)NC[C@]12COC[C@H]1CN(Cc1ccc3c(c1)OCO3)C2`, the INHIBITION is recorded as -6.8%. On to `CC(=O)Nc1ccc(CNCc2ccc(CS(C)(=O)=O)cc2)cc1`, for which the INHIBITION is recorded as -1.53%. Regarding `O=C(Nc1ccc(-c2nc3c([nH]2)CCNC3)cc1)N1CCCC1`, the INHIBITION is on record as -15.03%. As for `CCn1cc(NC(=O)C2CCN(Cc3nc(C)c(C)s3)CC2)cn1`, the figure is -3.36%.

Regarding `O=C1CC(c2cccs2)c2snc(C(=O)O)c2N1` (configuration not stated), the INHIBITION is given as -4.4%. Turning to `Cc1cccc(CN2CC[C@@H]3[C@@H]2CCN3C(=O)c2cc(C)on2)n1`, the INHIBITION was found to be 26.01%.

In the case of `Cc1cc(CC(=O)NCC(O)c2ccc(OC(F)F)cc2)n[nH]1` (configuration not stated), the INHIBITION is listed as 17.94%. The figure for `c1ncn(CC2CCCN(Cc3noc(C4CC4)n3)C2)n1` (configuration not stated) is 29.54%.

Regarding `CCCc1nc2c(c(C)c(C)n2Cc2ccccn2)c(N)c1CC`, the INHIBITION was -17.84%. As for `CCCC(C)NC(=O)CCN1C(=O)CCc2cc(F)ccc21` (configuration not stated), the figure is 6.92%. For `CC(C)CCN(C)Cn1ncc2cn(-c3ccccc3)nc2c1=O`, the INHIBITION is reported as 19.45%. `CC(=O)c1cc(CC(=O)NCc2cccc(F)c2F)cs1`: the INHIBITION is listed as 36.26%.

Regarding `C=c1ccoc1=C1NN=C(CNC2CCCN(c3cccnn3)C2)O1` (configuration not stated), the INHIBITION is 7.01%.

Regarding `CN(C)c1nc2c(c(N(C)C)n1)CCN(C(=O)CN1CCC(O)CC1)C2`, the INHIBITION stood at 13.99%. Turning to `O=C([C@H]1C[C@H]2OCC[C@H]2N(CCc2ccccc2)C1)N1CCCCO1`, the INHIBITION came to -10.8%. As for `O=C(CCCc1cn[nH]c1)N1C[C@@H](CN2CCCCCC2)[C@@H](CO)C1`, the INHIBITION is given as -5.41%. On to `CCc1cnc(CN(C(C)=O)C2CCN(CCc3ccccc3)C2)o1` (configuration not stated), for which the INHIBITION was 51.94%. Take `COCc1nc(C(=O)N2CCCC2c2c(C)nn(C)c2C)cs1` (configuration not stated): the INHIBITION was 5.1%. As to `Cc1ccnc(NC(=O)C2CCCO2)c1` (configuration not stated), the INHIBITION is given as 23.39%. Turning to `CCc1ncc2c(n1)CN(Cc1nnc(CC)o1)CC2`, the INHIBITION is 9.18%. Regarding `O=C1NCCN1C1CCCN(Cc2nnc(-c3ccc(F)cc3)o2)C1` (configuration not stated), the INHIBITION worked out at -43.47%. Turning to `CCN(CCC(F)(F)F)S(=O)(=O)c1cccc(F)c1C#N`, the INHIBITION amounted to -46.3%.

For the compound `CC(=O)NCCNC(=O)Nc1ccc(Br)cc1C(C)C`, the INHIBITION is -34.04%.

With `CCN1CCCc2cc(CN3CCc4c(nc(C)[nH]c4=O)C3)ccc21`, the INHIBITION is -9.49%.

`Cc1cccc(CN2CCC3(CC2)NC(=O)C[C@H]3c2cnn(C)c2)n1`: the INHIBITION is recorded as 14.65%. `O=c1c(=CS(=O)(=O)Nc2ccc(Br)cc2)[nH]c(=O)n2cccc12`: the INHIBITION is listed as -42.73%. As for `Cc1nccn1C1CCCN(C(=O)c2ccc3c(c2)CCC3)C1` (configuration not stated), the figure is -33.61%.

Take `CCC(CNC(=O)NCc1cc[nH]n1)N1CCCC1` (configuration not stated): the INHIBITION was determined as 76.6%. In the case of `CN1CC(=O)N(c2ccsc2)CC12CCN(C(=O)c1ccc[nH]1)C2` (configuration not stated), the INHIBITION was 53.98%. On to `Cc1ccc(CN2CCc3nnc(CN4CCCC4=O)n3CC2)s1`, for which the INHIBITION came to 60.6%. In the case of `CCc1nnc(CN(C)C2CCCN(Cc3noc(C4CC4)n3)C2)o1` (configuration not stated), the INHIBITION is given as -7.13%. In the case of `CN(C)CCN1C(=O)CC[C@@H]2[C@H]1CCN2C(=O)c1ccc(C#N)cc1`, the INHIBITION was 33.35%. Take `CC(=O)N1CCN(C(=O)CNc2cccc(OC(F)F)c2C)CC1`: the INHIBITION came out at 17.61%.

With `Cc1nc2c(c(N(C)Cc3ccccc3-n3cccn3)n1)CCNCC2`, the INHIBITION is recorded as -19.21%.

As to `CC(C)(C)NC(=O)NC(=O)CN1C=Nc2ccccc2S1(=O)=O`, the INHIBITION is on record as 13.24%. With `COc1ccc(C(=O)Nc2cc(CC(C)C)nn2C)cc1`, the INHIBITION is given as 19.35%. With `CN(C)c1ncncc1NC(=O)Cc1c[nH]c2ccc(F)cc12`, the INHIBITION worked out at 10.04%.

Consider `Cn1c(SCC2OCCc3ccccc32)n[nH]c1=O` (configuration not stated), for which the INHIBITION was 54.53%. Consider `CCn1c(CC2CCN(S(=O)(=O)Cc3ccccc3)CC2)nn(C)c1=O`, for which the INHIBITION came to 22.09%.

Take `CN1CC2(CCN(S(=O)(=O)C3CC3)CC2)c2ccccc21`: the INHIBITION worked out at 13.26%.

For the compound `CCc1ccc(C2CC(=O)Nc3cc(NS(C)(=O)=O)ccc32)o1` (configuration not stated), the INHIBITION is on record as -24.85%. In the case of `CC(=O)N1C[C@H]2CC[C@@H](C1)N(S(=O)(=O)c1ccc(C#N)cc1Cl)C2`, the INHIBITION was -0.38%. For the compound `N#Cc1ccccc1CN1C[C@H]2CC[C@@H](C1)N(Cc1cscn1)C2=O`, the INHIBITION was -66.52%. The figure for `Cn1cnc(S(=O)(=O)N2CCO[C@H]3[C@@H](OCC4CC4)CC[C@@H]32)c1` is -6.83%; for `COCCN1C[C@@H](C(=O)O)[C@H](c2ccccc2C)C1` it is 42.2%; for `COCCN1C[C@@H]2[C@@H](OC)CCN(C(=O)Cc3ccccc3)[C@@H]2C1` it is 55.44%.

In the case of `c1ccc(CN2CCCC(CNc3ncnc4c3CCNCC4)C2)cc1` (configuration not stated), the INHIBITION is reported as 29.87%. As for `CCc1nnc(CNC(=O)CCC2CCCCN2C)s1` (configuration not stated), the INHIBITION is given as -22.64%. Consider `CCc1nc(CN2CCCN(C(=O)C3CCOCC3)CC2)cs1`, for which the INHIBITION is given as -17.37%. For `Cc1nc[nH]c1CNCc1cccnc1N(C)C1CCCCC1`, the INHIBITION is given as -15.91%. As for `Cc1ccc(O)c(CNCC(C)c2nc3ccccc3o2)n1` (configuration not stated), the figure is 35.36%; as for `Cc1nonc1C(=O)N1CCc2c(ncn2CCc2ccccc2)C1`, 17.2%. As for `O=C1CCC2(CCC(NC3CCOC3)CC2)N1Cc1ccncc1` (configuration not stated), the figure is 56.76%; as for `Cc1cc(CN2CCN(CC3CC3)[C@@H]3CS(=O)(=O)C[C@@H]32)cc(C)c1O`, 25.45%.

Take `CNC(=O)c1cc2c(nc1N(C)C)CCN(c1ncccn1)CC2`: the INHIBITION is recorded as -31.3%. Turning to `O=C(c1ccon1)N1CCCCC1c1nc2cc(F)ccc2[nH]1` (configuration not stated), the INHIBITION was 14.79%. As for `CC(C)Cc1cc(NC(=O)c2ccncc2)n(C)n1`, the INHIBITION stood at 25.46%. As for `CO[C@H]1CCN(C(=O)c2cc(C)on2)C[C@@H]1Cc1ccccc1`, the INHIBITION is 59.5%. In the case of `CN(C1CCN(C(=O)NCCc2ccc(F)cc2F)CC1)S(C)(=O)=O`, the INHIBITION worked out at 8.56%. Regarding `Cc1noc(C2CCN(C(=O)CCc3ccccn3)CC2)n1`, the INHIBITION is given as 9.36%. As for `CSC1(CNC(=O)NC(C)Cc2cccc(F)c2)CCOCC1` (configuration not stated), the figure is 16.49%; as for `COc1ccc(CN2CCC(c3cc(O)nc(C)n3)C2)c(OC)c1` (configuration not stated), 52.01%.

In the case of `CNCC1CCC(c2cc(CN(C)C(=O)c3cnccn3)n(C)n2)CC1` (configuration not stated), the INHIBITION is 24.98%. Turning to `CCc1ccc(-c2c(C)c(-c3cnn(C)c3)nc(N)c2C#N)o1`, the INHIBITION is listed as 49.25%. As for `Cc1ccc(S(=O)(=O)NC(=O)CCOCc2ccccc2)s1`, the figure is 53.13%; as for `Cc1noc(C)c1CCC(=O)Nc1ccn(C)n1`, -7.68%; as for `Oc1cc(-c2nccs2)nc(C2CCN(Cc3cccs3)CC2)n1`, -14.73%. Turning to `COc1ccc(C(C)N2CCN(Cc3nccn3C)CC2)cc1Cl` (configuration not stated), the INHIBITION is recorded as 18.31%. Consider `CN(Cc1cccc(F)c1)S(=O)(=O)N1CCOCC1`, for which the INHIBITION was 46.57%.

Regarding `CN(C)c1nccc(N(C)Cc2ncnn2C)n1`, the INHIBITION amounted to 65.42%. The figure for `CNc1cncc(C2CCN(C(=O)c3cnco3)CC2)n1` is 56.93%; for `CCn1ccnc1CN1CCCN(C(=O)COC2CCCC2)CC1` it is 57.81%.

Regarding `COc1ccc(C[C@H]2CN(C(=O)c3ccncc3)CC[C@@H]2OC)cc1`, the INHIBITION is on record as -9.66%. The figure for `Cc1nc(CN2CC[C@@H]3O[C@@H](C(=O)N4CCOCC4)C[C@@H]32)cs1` is 34.24%; for `Cc1ccc2nc(C3CCCN3Cc3csc(C)n3)[nH]c2c1` (configuration not stated) it is 29.53%; for `O=C(c1cccc(-c2ccc(F)cc2)c1)N1CCCC(O)(CO)CC1` (configuration not stated) it is 35.7%. Consider `Cc1cc(C)nc(C2CCCN2C(=O)c2cnccn2)n1` (configuration not stated), for which the INHIBITION is reported as -48.89%.

In the case of `COc1ccc(F)c(F)c1CN1CCC2(CC1)[C@H](O)C[C@@H]2OCCN`, the INHIBITION was found to be 57.75%. As for `c1cc(C2CCCN2CC2CC2)n[nH]1` (configuration not stated), the INHIBITION is on record as 13.02%. As for `CCNC(c1cccnc1)c1ccc(F)c(C)c1` (configuration not stated), the figure is 1.61%.

As for `CC(C)Nc1ncccc1C(=O)NC1CC(=O)N(CC(F)(F)F)C1` (configuration not stated), the INHIBITION was determined as 16.87%. On to `Cc1n[nH]c2c1C(c1cnn(C)c1)SCC(=O)N2` (configuration not stated), for which the INHIBITION is reported as 73.96%. As for `CCC(C)N(Cc1ccncc1)C(=O)CCC(=O)OC` (configuration not stated), the figure is -28.11%; as for `COc1c(CNC2CCN(c3ncccn3)CC2)c(C(C)C)nn1C`, -79.53%.
